The values below come from PubChem BioAssay (EPA / NIEHS).

Molecules are shown by their SMILES. Values joined by “and” are separate entries in the source; they are usually repeats but may differ in a detail not shown here. Identical values can stand only once. Records with an inconclusive call do not appear. Active and inactive are the calls of the source. How the source made its calls: active means hit-call score of the fitted dose curve at least 0.9, where 1 is the maximum; inconclusive means response in the unintended direction; inactive means score below 0.9.

A word on the AC50: it is the concentration giving half of the maximal activity seen.

Assay [1] can be described thus: TOX21_p53_BLA_p5_viability: Viability Assessment in the Tox21 HCT-116 p53 Agonism Beta-lactamase Assay, Phase 5 (AID 2283600). The method, boiled down:
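Cells were plated at 4000/well, rested 5 h at 37C, then given compounds in DMSO (217-fold dilution) for 16 h at 37C, 5% CO2. Following the CCF4-AM beta-lactamase read, CellTiter-Glo was added and luminescence was read after 30 min at room temperature.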

The target in assay [2] is Cellular tumor antigen p53 (Homo sapiens) (UniProt P04637). Briefly: TOX21_p53_BLA_p4_ratio: Tox21 HCT-116 p53 Agonism Beta-lactamase Assay, Ratio, Phase 4 (AID 2283601). The method, boiled down: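 HCT116 cells carrying an inducible beta-lactamase reporter were plated at 4000 cells/well, rested 5 h, then exposed to compounds in DMSO (217-fold dilution) for 16 h at 37C. CCF4-AM substrate was loaded 2 h at room temperature; 460/530 nm emission ratio scored gain-of-signal versus DMSO.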
Cellular tumor antigen p53 (Homo sapiens), sequence (P04637 whole entry, looked up): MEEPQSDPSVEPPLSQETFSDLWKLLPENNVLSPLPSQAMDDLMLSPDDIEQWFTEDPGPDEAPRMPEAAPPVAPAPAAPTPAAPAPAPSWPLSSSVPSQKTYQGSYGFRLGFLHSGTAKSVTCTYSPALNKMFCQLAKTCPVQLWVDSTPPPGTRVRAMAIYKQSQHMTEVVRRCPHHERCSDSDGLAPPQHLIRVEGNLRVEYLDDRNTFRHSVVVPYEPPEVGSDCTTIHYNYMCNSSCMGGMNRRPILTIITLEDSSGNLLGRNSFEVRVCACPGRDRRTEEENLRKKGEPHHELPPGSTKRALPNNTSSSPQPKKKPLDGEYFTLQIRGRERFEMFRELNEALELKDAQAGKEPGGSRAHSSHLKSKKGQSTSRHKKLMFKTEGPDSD

For `Cc1cc(Cc2cc(C)cc(C(C)(C)C)c2O)c(O)c(C(C)(C)C)c1`, the half-maximal activity concentration (AC50) was 17.7 µM (active) and 16.7 µM (active) in assay [1]; 24.2 µM (active) and 48.1 µM (active) in assay [2].
Regarding `CCCCCCCCCCCCCCCCCC[N+](C)(C)Cc1ccccc1`, the figures for the AC50 in assay [1] and in assay [2] were 15 µM (active) and 69.6 µM (active), respectively.
`Cc1ccc(C)c(S(=O)(=O)O)c1`: the call in assay [1] and in assay [2] was inactive.
`CCOC(=O)CN[C@@H](C(=O)N1CC[C@H]1C(=O)NCc1ccc(/C(N)=N/O)cc1)C1CCCCC1`: the outcome in assay [1] and in assay [2] was inactive.
Consider `Oc1c(Cl)ccc(Cl)c1Cl`, for which the compound was called inactive in assay [1] and in assay [2].
With `O=C(c1cc(O)c(O)c(O)c1)c1ccc(O)c(O)c1O`, the compound was classed as inactive in assay [1]. Moreover, the concentration at half-maximal activity (AC50) in assay [2] was 79.2 µM (active) and 49.9 µM (active).
As to `CCCCCCCCCCCC(=O)NCCCN(C)C`, the figures for the concentration at half-maximal activity (AC50) in assay [1] and in assay [2] were 65.7 µM (active) and 59.8 µM (active), respectively.
With `CCCCCCCCCCCCOC(=O)c1cc(O)c(O)c(O)c1`, the AC50 was 41.2 µM (active) and 78.9 µM (active) in assay [1]; 53 µM (active) and 36.9 µM (active) in assay [2].
Turning to `CCOC(C)=O`, the outcome in assay [1] and in assay [2] was inactive.
Turning to `OCC1CCC(CO)CC1` (stereo not drawn), the result in assay [1] and in assay [2] was inactive.
As for `CC(=O)CC(C)C`, the compound was classed as inactive in assay [1] and in assay [2].
Regarding `NNc1nc(-c2ccc([N+](=O)[O-])cc2)cs1`, the outcome in assay [1] was inactive. Also, the half-maximal activity concentration (AC50) in assay [2] is 43.5 µM (active).
On to `Nc1cc(Cl)c(-c2cc(Cl)c(N)cc2Cl)cc1Cl`, for which the AC50 in assay [1] is 71.8 µM (active) and 61.9 µM (active); in assay [2], 81.8 µM (active) and 57.1 µM (active).
For `O=C(Nc1cccc([N+](=O)[O-])c1)c1cc2ccccc2cc1O`, the outcome in assay [1] was inactive. The AC50 in assay [2] was 11.6 µM (active).
